Rows were chosen to be rich in hits. Some 3.3% of all compounds tested hit in one or more screens of this group.
esBAF inh: Bmi1 luciferase reporter increase in mESCs, primary screen, esBAF inhibitor project, mouse ES cells, Bmi1 luciferase knock-in, single point; 24 h; 100% = twice the neutral-well signal; reporter increase, % at 12.5 µM; actives 2% (n = 350,000); in the data active means activation above about 40%; inconclusive means no clear call, values can overlap the other calls;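 further: 0% = median of the plate's neutral control wells and 100% = double that signal; a rise in the Bmi1 reporter signal indicates esBAF inhibition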
Wnt bcat act: Wnt/beta-catenin pathway activators, primary screen, cell-based, plate reader, single point; Wnt/beta-catenin reporter cell assay, activator; activation, % at 9.35 µM; actives 1.2% (n = 300,000); in the data active means activation above about 30%, passing the limit was not always enough; inconclusive means no clear call, values can overlap the other calls;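 further: 0% = neutral control wells and 100% = positive control wells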
MITF TRPM1 HTS: activators of MITF-driven TRPM1 promoter reporter, primary screen, cell-based, SK-MEL-5, luciferase, single point; SK-MEL-5 TRPM1-promoter luciferase, 24 h; % of positive control, neutral wells = 0; activation, % at 12.5 µM; actives 0.75% (n = 300,000);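 active means mean activation of at least 80% with every replicate also reaching 80%; inconclusive means mean reaches 80% but some replicate falls short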;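 further: 0% = neutral control wells and 100% = parthenolide positive control wells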
C2C12 statin: suppressors of statin myotoxicity in C2C12 myotubes, primary screen, cell-based, single point, plate reader; C2C12 myotubes + simvastatin, ATP luminescence, 48 h; scaled: DMSO 0, geranylgeraniol control 100; rescue of ATP level, % at 7.49 µM; actives 0.78% (n = 330,000); AID 602340, 2012;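 active means mean ATP rescue above about 67%, or every replicate alone reaching that limit, limit read from the data, passing the limit was not always enough; inconclusive means no clear call, values can overlap the other calls; inactive means mean under the limit and some replicate under it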;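 further: myotubes were challenged with 10 µM simvastatin during compound exposure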
GAA850 FXN act: FXN promoter activators, primary screen, cell-based, luciferase luminescence, HEK293 lucGAA850 | HEK293 lucGAA850 FXN promoter luciferase reporter, 24 h; percent of 10 µM SAHA response | AID 540364, 2011 | actives 0.56% (n = 360,000) | activation, % at 6 µM;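 active means activation above the average of all compounds screened plus 3 SD, cutoff fixed separately per campaign, cut at about 7.5% in these data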;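 further: 0% = DMSO wells and 100% = 10 µM SAHA wells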
* = called active by the depositor; ? = inconclusive; nt = no result given.

SMILES	esBAF inh	Wnt bcat act	MITF TRPM1 HTS	C2C12 statin	GAA850 FXN act
NS(=O)(=O)c1ccc(N=NN2CCCCC2)cc1	nt	39*	46	nt	3
CN(C)S(=O)(=O)c1ccc(N2CCCC2)c(C(=O)Nc2ccc(F)cc2F)c1	nt	-3	-1	nt	1
CN(C)C1=NC[C@H](Cc2ccccc2)N1CC1CCCCCC1	2	-5	7	97*	-3
COCC(=O)N(C)C[C@H]1Oc2cc(-c3ccc(C)cc3)ccc2S(=O)(=O)N([C@H](C)CO)C[C@@H]1C	0	nt	nt	1	nt
O=C(CNC(=O)c1ccccc1F)c1ccccc1	-14	38*	nt	-2	4
Cc1ccc(C(=O)Nc2cccc(-c3ccc(N4CCOCC4)nn3)c2)cc1	52*	36*	75	-25	3
C[C@@H](O)C#Cc1ccc2c(c1)O[C@H](CN(C)C(=O)C1CCCCC1)[C@@H](C)CN([C@@H](C)CO)S2(=O)=O	5	nt	nt	-1	nt
C/C=C/c1ccc2c(c1)O[C@@H](CN(C)C(=O)NC1CCCCC1)[C@@H](C)CN([C@@H](C)CO)S2(=O)=O	0	nt	nt	111*	nt
CC1(C)CC(NC(=O)C2CCC(=O)N(Cc3ccccc3F)C2)CC(C)(C)C1 (stereo not given)	47*	13	29	6	3
C=CCOc1c(CNc2cccc(C(=O)O)c2)cccc1OC	52*	nt	51	-2	1
COC(=O)c1c(C)oc2ccc(N(C(C)=O)S(=O)(=O)c3ccccc3)cc12	0	-1	-4	-11	0
COC(=O)c1ccccc1OCCCOc1ccc(C=O)cc1OC	70*	nt	44	-103	0
COc1ccc(-c2ccc(C(=O)Nc3ccc(Cl)cc3)c3occc23)c(C)c1	80*	5	nt	3	0
CO[C@H]1CN(C)C(=O)c2cc(NC(=O)c3ccc(F)cc3)ccc2OC[C@H](C)NC[C@@H]1C	5	nt	nt	4	nt
COc1ccc(/C=C/C(=O)c2ccc(C(=O)/C=C/c3ccc(OC)c(OC)c3)cc2)cc1OC	8	-13	-11	29	6
Nc1nc(N2CCN(C(=O)c3ccco3)CC2)nc2ccc(Br)cc12	nt	nt	105*	nt	7
O=C(CNCc1ccccc1Cl)Nc1ccc2c(c1)OCCO2	52*	3	?	-1	5
COc1ccc(-c2csc(-c3ccccc3)n2)c(OC)c1	nt	13	86*	nt	5
Cc1ccc(-c2nc(-c3cccnc3)no2)c(C)c1	44*	nt	nt	0	4
NC(=O)c1ccc(NC(=O)c2ccc3c(c2)OCO3)cc1	22	-1	88*	1	4
O=C(c1ccc(C(F)(F)F)cc1)C1CCCN(C(=O)CCN2CCCO2)C1 (stereo not given)	5	-3	13	67*	3
CO[C@H]1CC[C@H]2CCN(C)C(=O)[C@H](C)[C@@H](OC)CN(C)C(=O)c3cc(C#N)ccc3OC[C@H]1O2	-4	nt	nt	3	nt
O=C(Nc1nccs1)c1cc2c(s1)-c1ccccc1OC2	103*	?	41	-11	3
Cc1ccccc1OCc1nc(-c2ccccc2)no1	nt	nt	97*	nt	6
COC(=O)C[C@@H]1CC[C@@H]2[C@H](COC[C@H](O)CN2C(=O)Nc2ccccc2OC)O1	-5	nt	nt	3	nt
SMILES	esBAF inh	Wnt bcat act	MITF TRPM1 HTS	C2C12 statin	GAA850 FXN act
O=Cc1ccc(N2CCCC2)c([N+](=O)[O-])c1	-1	-1	-3	-1	0
O=C(N/N=C/c1cccc2ccccc12)c1ccccc1Cl	13	4	nt	0	3
COc1ccc(CN2[C@H](CO)[C@H]3c4ccccc4NC[C@H]32)cc1	26	nt	nt	157*	nt
COc1cccc(-c2nc3n(n2)CCc2ccccc2-3)c1	36	64*	nt	5	5
OCCN(/C=N/c1nc(-c2ccc(Br)cc2)cs1)CCO	41*	-1	58	nt	1
Cc1nnc(SCC(=O)NCc2ccccc2)n1-c1ccccc1	-9	-4	-2	103*	0
Cc1cccc(NC(=O)c2cc(S(=O)(=O)NCc3ccco3)ccc2F)c1C	6	2	13	79*	4
CCc1ccc(NC(=S)N2CCN(C)CC2)cc1	nt	10	26	nt	2
N#C[C@@H]1[C@@H](c2ccc(C#Cc3cccc(F)c3)cc2)[C@@H](CO)N1C(=O)C1CCCC1	50*	nt	nt	21	nt
CC(=O)Nc1cccc(NC(=O)c2ccco2)c1	-4	nt	nt	8	-2
COc1ccc(S(=O)(=O)N2CCN(C)CC2)cc1NC(=O)c1ccccc1F	3	-3	nt	-14	0
C[C@@H]1CN([C@H](C)CO)C(=O)Cc2cc(NC(=O)Nc3ccc(F)cc3)ccc2O[C@@H]1CN(C)Cc1ccc(C(=O)O)cc1	0	nt	nt	26	nt
COc1ccc2oc(C(=O)OCC(=O)N3C(C)CCCC3C)c(C)c2c1 (stereo not given)	9	5	18	-3	0
CCOC(=O)c1c(CN2CCN(C)CC2)n(-c2ccccc2)c2cc(Br)c(O)cc12	nt	10	-30	nt	-2
COc1ccc(NC(=O)c2[nH]c(C)c(C(C)=O)c2C)cc1Cl	20	3	7	nt	1
COc1cccc(C(=O)Nc2ccc3c(c2)C(=O)N(C)C[C@H](OC)[C@H](C)CN(C(C)=O)[C@@H](C)CO3)c1	-3	nt	nt	-5	nt
O=C(Nc1ccc(Cl)cc1Cl)c1cc2ccccc2o1	0	14	nt	-63	2
CN1CCN(C(=O)C[C@H]2C[C@@H]3c4cc(NC(=O)c5cccnc5)ccc4O[C@@H]3[C@@H](CO)O2)CC1	5	nt	nt	-1	nt
Cn1nnc2c(sc3nc(N4CCOCC4)c4c(c32)CCCC4)c1=O	-8	nt	nt	118*	0
CCCCNC(=O)Nc1nc2ccccc2s1	nt	13	79	nt	4
Cc1occc1C(=O)NNC(=O)c1ccc(F)cc1	6	-1	nt	nt	0
CCOC(=O)c1ccc2[nH]c(C)cc(=O)c2c1	4	nt	3	5	3
Cc1nc(NC(=O)/C=C/c2ccccc2)n[nH]1	40	39*	-58	-17	7
COc1ccccc1/C=N/Nc1nccnc1Cl	42*	13	58	7	4
CC(C)(C)c1ccc(NC(=S)NCc2cccs2)cc1	44*	nt	36	-9	2
C[C@H](CO)N1C[C@H](C)[C@@H](CN(C)S(=O)(=O)c2ccccc2)OCCCC[C@H](C)Oc2ccc(NS(=O)(=O)c3ccccc3)cc2C1=O	8	nt	nt	nt	nt
CN(CC1CCCCO1)C(=O)c1cc(COc2ccc(F)cc2Cl)on1 (stereo not given)	43*	13	61	8	2

Screening results as filed in PubChem BioAssay.
